Calls of active or inactive are those of the source.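 Rule for the calls: active = cell survival after UV exposure 2 SD above solvent-only control wells at 10 µM, confirmed on one or two repeats; inactive = the rest.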

This experiment can be described thus: cell survival after pyrene fatty acid photosensitization – ZR-82 cells, Analyticon library, screen 2, phospholipid biosynthesis inhibitor project, primary screen (AID 1347383).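 Note: survival reflects blocked phospholipid synthesis cutting uptake of the phototoxic fatty acid; compound and fatty acid exposure 3 h then viability read next day.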 As to conditions: ZR-82 CHO cells, pyrene-fatty acid UV killing, CellTiter Blue; at 10 µM; peroxisome-deficient CHO-K1 variant; with DGAT-1, DGAT-2 and ACAT inhibitors. In general terms: Resazurin is reduced to fluorescent resorufin, in cell work by metabolically active cells.
`CC(C)c1ccc2c(c1)CCC1[C@](C)(C(=O)O)CCC[C@]21C` (stereo not given in full): the result was inactive.
The entry for `CC1=CC2=C(C=O)C(=O)[C@](C)(O)[C@@H](O)C2=CO1` is “inactive”; for `CC1=CC(=O)CC(C)(C)[C@@]1(O)/C=C/C(C)=C/C(=O)O` it is “inactive”.
As for `C/C=C/C(O)CC(=O)O` (stereo not given), the outcome was inactive.
The entry for `O=C(O)c1ccc(CO)o1` is “inactive”; for `COc1c(C)c2c(c(O)c1C/C=C(\C)C(O)CC(=O)O)C(=O)OC2` (stereo not given) it is “inactive”.
The entry for `COc1cc(/C=C/c2cc(O)cc(O)c2)ccc1O` is “inactive”.
The value for `COc1ccc(Cc2nccc3cc(OC)c(OC)cc23)cc1OC` was “inactive”; that for `CC(O)C(O)c1ccc(OC(C)C(O)c2ccc(O)cc2)cc1` (stereo not given) was “inactive”; that for `CC1=CCC(C(C)C)c2cc(C)c(O)cc21` (stereo not given) was “inactive”.
`CCC(C)(O)C(O)C(=O)OCC1CC[N+]2([O-])CCCC12` (stereo not given): the result was inactive.
The entry for `CC(=O)O[C@H]1CC2C(COC(=O)CC(C)C)=CO[C@@H](OC(=O)CC(C)C)C2[C@@]12CO2` (stereo not given in full) is “inactive”; for `OC1C(c2ccccc2)CCC(c2ccccc2)C1O` (stereo not given) it is “inactive”; for `C/C(=C\C(=O)C(C)C1CCC2C3=C(CCC21C)C1(C)CCC(O)C(C)(C)C1(O)CC3)C(C)(C)O` (stereo not given) it is “inactive”.
Consider `COc1cc2c(c(OC)c1OC)-c1ccc(OC)c(=O)cc1[C@@H](NC(C)=O)CC2`, for which the outcome was inactive.
The value for `COc1c2ccoc2c(OC)c2oc(=O)ccc12` was “inactive”; that for `COC1=CC(=O)CC(C)C12Oc1cc(OC)cc(OC)c1C2=O` (stereo not given) was “inactive”; that for `Cn1c2c(O)c(O)ccc2c(=O)c2c(O)cc3c(c21)C=CC(C)(C)O3` was “inactive”.
The value for `COc1cc(CCC(=O)O)cc(OC)c1OC` was “inactive”; that for `C=C1CCC2C(C)(C)C(OC(C)=O)CCC2(C)C1COc1ccc2ccc(=O)oc2c1` (stereo not given) was “inactive”; that for `CCC1CN2CCc3cc(OC)c(OC)cc3C2CC1CC1NCCc2cc(OC)c(OC)cc21` (stereo not given) was “inactive”.
In the case of `CC(C(=O)CCCCC(O)C(C)O)C(=O)N1C=CCC1` (stereo not given), the result was inactive.
On to `CCCCCCCCCCCc1cc(O)cc(O)c1`, for which the result was inactive.
The entry for `COc1cc(O[C@@H]2O[C@H](CO)[C@@H](O)[C@H](O)[C@H]2O)cc2occ(-c3ccc(O)cc3)c(=O)c12` is “inactive”.
The value for `C/C(=C\C(=O)C[C@]12C(=O)O[C@]3(C)CC[C@H]1C[C@H]23)C(N)=O` was “inactive”; that for `COC(=O)CC(O)C1OC(c2ccccc2)C(O)C1O` (stereo not given) was “inactive”; that for `C/C=C(/C)C(=O)Oc1c(OC)c(OC)cc2c1-c1c(cc(OC)c(OC)c1OC)C[C@](C)(O)[C@@H](C)C2` was “inactive”.
Take `O=C(c1cccc(O)c1)c1c(O)cc(O)cc1O`: the result was inactive.
Take `O=C1c2c(O)cc(O)cc2O[C@@H](c2ccc(O)cc2)[C@@H]1O`: the outcome was inactive.
The value for `COc1ccc(-c2coc3cc(O)ccc3c2=O)cc1O` was “inactive”.
The value for `O=C(O)c1cc(O)c2c(c1)C(=O)c1cccc(O)c1C2=O` was “inactive”; that for `CCCCCCCCC(=O)/C=C/C=C/C(=O)CCCC(=O)O` was “inactive”.
The value for `Oc1cc(O)c2c(c1)O[C@H](c1ccc(O)c(O)c1)[C@@H](O)C2` was “inactive”.
For the compound `CC(C)c1ccc2c(c1)CCC1C(C)(C(=O)O)CCCC21C` (stereo not given), the result was inactive.
The entry for `C=C1C[C@]23C[C@H]4C5[C@]6(C)CC(=O)C[C@]57C(C2C(O)[C@H]1C(O)C37)N4C6` (stereo not given in full) is “inactive”; for `OCc1ccccc1O[C@@H]1O[C@H](CO)[C@@H](O)[C@H](O)[C@H]1O` it is “inactive”.
Consider `CC1CC(=O)C2CC12C(C)(O)CO` (stereo not given), for which the result was inactive.
On to `CNC(=O)Oc1ccc2c(c1)[C@]1(C)CCN(C)[C@@H]1N2C`, for which the outcome was inactive.
The entry for `CC(C)(O)[C@@H]1CCC(C)([C@H]2CC[C@]3(C)[C@@H]2[C@H](O)CC2[C@@]4(C)CC[C@H](O)C(C)(C)[C@@H]4CC[C@]23C)O1` (stereo not given in full) is “inactive”.
The value for `COc1ccc2ccc(=O)oc2c1` was “inactive”.
